High-throughput results as filed in PubChem.
T cruzi growth-1: inhibitors of T. cruzi proliferation; T. cruzi beta-gal in NIH3T3, GalScreen luminescence, 90 h; inhibition, % at 8.34 µM; 77,000 compounds, 5.9% hits;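 active = mean inhibition above about 93%, with at least 55% of replicates each passing it, limit read from the data, passing the limit was not always enough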
Pf Dd2 inh: blocks growth of Plasmodium falciparum Dd2 parasites; P. falciparum Dd2 growth, SYBR Green, 72 h; active compounds read low; activity change, % at 10 µM; 94,000 compounds, 2.3% hits; AID 1159554; in the data active = activity change below about -80%
C diff HTS: blocks growth of Clostridium difficile. Clostridium difficile clinical isolate growth, OD600, 24 h; active compounds read low. growth activity, negative = inhibition, % at 16 µg/mL (by protocol). 86,000 compounds, 0.25% hits. AID 1259249;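 active = mean growth activity at or below -80% and every replicate also at or below -80%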
T cruzi growth-2: inhibitors of T. cruzi proliferation | shares compounds with T cruzi growth-1 | T. cruzi beta-gal in NIH3T3, GalScreen luminescence, 90 h | inhibition, % at 8.35 µM | 5,600 compounds, 72% hits | AID 651739;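 active = mean replicate inhibition above about 95% and at least 55% of replicates individually reaching it, limit read from the data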
T cruzi growth-3: blocks T. cruzi growth in NIH3T3 host cells; shares compounds with T cruzi growth-1; T. cruzi beta-gal in NIH3T3, GalScreen luminescence, 90 h; 5,600 compounds, 21% hits; inhibition, % at 2.09 µM;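 active = mean inhibition above about 95%, with at least 55% of replicates also reaching it, limit read from the data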
3T3 cytotox: kills mouse NIH/3T3 fibroblasts. NIH/3T3 viability, CellTiter-Glo ATP luminescence, 90 h. cytotoxicity (signal decrease), % at 8.35 µM. 5,600 compounds, 14% hits. shares compounds with T cruzi growth-1. AID 651742;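 active = mean signal decrease across replicates above about 35% based on untreated-well scatter, with enough replicates individually passing, limit read from the data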
3T3 cytotox 2: kills mouse NIH/3T3 fibroblasts. shares compounds with T cruzi growth-1. NIH/3T3 viability, CellTiter-Glo ATP luminescence, 90 h. inhibition, % at 24.9 µM. 5,600 compounds, 56% hits;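 active = mean loss of cell viability signal at or above a set limit, and enough replicates individually reaching it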
Each line names hits and unclear results; the compound was inactive in the other large screens (follow-up assays come after a bar, where shown). Shown are actives, neighbours in structure and some others; about 6.7% of the full set was active somewhere.

COc1cccc(-c2ccc3c(c2)[C@@H]2[C@@H](CCN2C(=O)C2CCOCC2)[C@@H](CO)N3)c1	T cruzi growth-1 103 | T cruzi growth-2 101 | T cruzi growth-3 inconclusive | 3T3 cytotox inactive | 3T3 cytotox 2 inactive
COCC(=O)NC[C@@H]1[C@@H](c2ccc(C3=CCCC3)cc2)[C@H](CO)N1C(C)=O	none
CCCC(=O)Nc1ccc2c(c1)C(=O)N(C)[C@H]1CC[C@H](CC(=O)NCc3ccccc3F)O[C@H]1CO2	none
Cc1ccc(S(=O)(=O)Nc2ccc3c(c2)C(=O)N([C@H](C)CO)C[C@H](C)[C@H](CN(C)C(=O)Nc2cccc4ccccc24)OCCCC[C@H](C)O3)cc1	none
COc1ccc(CN2CC3(CN(C(=O)C4CCC4)C3)c3c(n(C)c4cc(OC)ccc34)[C@@H]2CO)cc1	none (no result: T cruzi growth-1)
O=C(CN1CCOCC1)N1CC[C@H]2[C@H](CO)Nc3ccc(-c4ccc(F)cc4)cc3[C@H]21	none
CC(C)NC(=O)N(C)C[C@H]1OCCCC[C@@H](C)Oc2ccc(NC(=O)Cc3ccccc3)cc2C(=O)N([C@H](C)CO)C[C@@H]1C	none
CNC[C@@H]1Oc2cc(C#Cc3cccc(OC)c3)ccc2S(=O)(=O)N([C@H](C)CO)C[C@H]1C	T cruzi growth-1 106 | T cruzi growth-2 109 | T cruzi growth-3 inactive | 3T3 cytotox inactive | 3T3 cytotox 2 103
CO[C@H](CN(C)S(=O)(=O)c1cccc(Cl)c1)[C@H](C)CN([C@@H](C)CO)S(=O)(=O)c1cccc(Cl)c1	T cruzi growth-1 99 (no result: C diff HTS) | T cruzi growth-2 110 | T cruzi growth-3 inactive | 3T3 cytotox 49 | 3T3 cytotox 2 58
CCCNC(=O)N1CC2(CN(C(=O)c3cccnc3)C2)c2c([nH]c3cc(OC)ccc23)[C@@H]1CO	none (no result: T cruzi growth-1)
O=C(Nc1nccs1)[C@H]1[C@H](CO)[C@H]2Cn3c(cccc3=O)[C@H]2N1C(=O)C1CCCC1	none (no result: T cruzi growth-1)
Cc1ccc(S(=O)(=O)Nc2ccc3c(c2)C(=O)N([C@@H](C)CO)C[C@@H](C)[C@H](CN(C)S(=O)(=O)c2ccc(F)cc2)OCCCC[C@H](C)O3)cc1	T cruzi growth-1 121 | T cruzi growth-2 110 | T cruzi growth-3 inactive | 3T3 cytotox inactive | 3T3 cytotox 2 inactive
C[C@H](O)C#Cc1ccc([C@H]2[C@@H](CO)N3CCCCN(C(=O)c4cccc(F)c4)C[C@@H]23)cc1	T cruzi growth-1 103.9 | T cruzi growth-2 inactive | T cruzi growth-3 inactive | 3T3 cytotox inactive | 3T3 cytotox 2 inactive
CC(C)NC(=O)Nc1ccc2c(c1)C(=O)N([C@@H](C)CO)C[C@H](C)[C@@H](CN(C)Cc1ccc(Cl)c(Cl)c1)OCCCC[C@H](C)O2	none (no result: T cruzi growth-1, Pf Dd2 inh)
CCCN(C)C[C@H]1OCCCC[C@@H](C)Oc2ccc(NS(=O)(=O)c3ccc(F)cc3)cc2C(=O)N([C@H](C)CO)C[C@@H]1C	none
COc1ccc2c3c(n(C)c2c1)[C@@H](CO)NCC31CN(Cc2ccc(Cl)cc2)C1	none (no result: T cruzi growth-1)
CC(=O)N(C)C[C@H]1Oc2cc(-c3ccc(F)cc3)ccc2S(=O)(=O)N([C@H](C)CO)C[C@H]1C	none
CC(=O)N1[C@H](C(=O)NC2CCC2)[C@@H](CO)[C@@H]2Cn3c(ccc(C4=CCCC4)c3=O)[C@@H]21	none (no result: T cruzi growth-1)
CC(C)CC#Cc1cnc2c(c1)C(=O)N([C@@H](C)CO)C[C@H](C)[C@H](CN(C)C(=O)Nc1ccccc1F)O2	none (no result: T cruzi growth-1)
C[C@H]1CCCCO[C@H](CN(C)S(=O)(=O)c2ccc(F)cc2)[C@@H](C)CN([C@@H](C)CO)C(=O)c2cc(NC(=O)Nc3ccc(F)cc3)ccc2O1	T cruzi growth-1 106.7 | T cruzi growth-2 105.0 | T cruzi growth-3 107.5 | 3T3 cytotox inactive | 3T3 cytotox 2 inactive
C[C@H]1CN([C@@H](C)CO)S(=O)(=O)c2ccc(Br)cc2O[C@H]1CN(C)S(=O)(=O)c1ccc(F)cc1	T cruzi growth-1 106.3 (no result: C diff HTS) | T cruzi growth-2 105.7 | T cruzi growth-3 inactive | 3T3 cytotox inactive | 3T3 cytotox 2 inconclusive
COc1ccc(CN(C)C[C@@H]2OCCCC[C@@H](C)Oc3ccc(NC(=O)Nc4ccc(C(F)(F)F)cc4)cc3C(=O)N([C@@H](C)CO)C[C@@H]2C)cc1	none
CN(C)CCCNC(=O)[C@H]1[C@H](CO)[C@H]2Cn3c(ccc(C4=CCCC4)c3=O)[C@@H]1N2Cc1cocn1	none (no result: Pf Dd2 inh)
C[C@@H]1CN([C@@H](C)CO)S(=O)(=O)c2ccc(C#CCN(C)C)cc2O[C@H]1CN(C)C(=O)CC1CC1	T cruzi growth-1 inconclusive | T cruzi growth-2 97 | T cruzi growth-3 inactive | 3T3 cytotox inactive | 3T3 cytotox 2 inactive
C[C@@H]1CN([C@@H](C)CO)C(=O)c2cc(NC(=O)CCCN(C)C)ccc2O[C@@H](C)CCCCO[C@@H]1CN(C)S(C)(=O)=O	none
COCCNC(=O)C[C@@H]1C[C@@H]2c3cc(NC(=O)Nc4ccc(OC)cc4)ccc3O[C@@H]2[C@H](CO)O1	none
CC(C)NC(=O)N(C)C[C@H]1OCCCC[C@H](C)Oc2ccc(NC(=O)C3CCCCC3)cc2C(=O)N([C@@H](C)CO)C[C@@H]1C	none
C[C@@H]1CN([C@H](C)CO)C(=O)c2cc(NS(=O)(=O)c3ccccc3)ccc2O[C@@H](C)CCCCO[C@H]1CN(C)C(=O)Nc1ccc2c(c1)OCO2	none
C[C@@H]1CN([C@H](C)CO)S(=O)(=O)c2ccc(C#Cc3ccc(F)cc3)cc2O[C@H]1CN(C)S(=O)(=O)c1ccc(F)cc1	T cruzi growth-1 110 | T cruzi growth-2 98 | T cruzi growth-3 110 | 3T3 cytotox 41 | 3T3 cytotox 2 55
CCNC(=O)C[C@@H]1CC[C@@H](NS(=O)(=O)c2ccc(F)cc2)[C@@H](CO)O1	none (no result: T cruzi growth-1)
CC(C)NC(=O)Nc1ccc2c(c1)C(=O)N([C@@H](C)CO)C[C@H](C)[C@H](CN(C)Cc1ccc(Cl)c(Cl)c1)OCCCC[C@@H](C)O2	none (no result: T cruzi growth-1, Pf Dd2 inh)
CCC(=O)N1CCC2(CC1)CN(Cc1nccs1)[C@@H](CO)c1c2c2ccc(OC)cc2n1C	none (no result: T cruzi growth-1)
Cc1ccc(S(=O)(=O)N[C@H]2C=C[C@H](CC(=O)NCCN3CCCCC3)O[C@@H]2CO)cc1	none (no result: C diff HTS)
C[C@@H]1CN([C@H](C)CO)S(=O)(=O)c2ccc(C#C[C@@H](C)O)cc2O[C@@H]1CN(C)C(=O)CC1CC1	none (no result: Pf Dd2 inh)
